Measurements published in PubChem BioAssay (NCI).
Several values for one entry are separate records, joined by “and”; a condition that tells them apart may be missing. Equal values may be shown once. About 83,000 compounds went through this panel and 20% of them were active in at least one assay; those are over-represented in the sample as a whole.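 Single-dose data. Exposure time 48 hours. Values below 10 considered active.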 Activity calls are given as the source filed them.

The molecules below were run on MDA-MB-468 breast (assay: NCI-60 one-dose screen, 48 h (100 = growth as untreated, 0 = no growth, -100 = all killed)). Conditions: 10 µM unless noted.

Row | SMILES | growth
1 | C/C(=N\NC(=O)C(C)SC(C)C(=O)N/N=C(\C)c1cccnc1)c1cccnc1 (stereo not given) | 103% (inactive)
2 | CCCCN(CCCC)C(=O)[C@H](CC)[C@@H]1CC[C@@H](C)[C@@H]([C@H](C)[C@@H](O)[C@@H](C)C(=O)[C@H](CC)C2O[C@]3(C=C[C@@H](O)[C@]4(CC[C@@](C)([C@H]5CC[C@](O)(CC)[C@H](C)O5)O4)O3)[C@H](C)C[C@@H]2C)O1 (stereo not given in full) | -22.1% (active)
3 | CCOC(=O)c1ccccc1-c1c2ccc(=[N+](C)C)cc-2oc2cc(N(C)C)ccc12 | -17.9% (active)
4 | CC1(C)CC[C@]2(C(=O)N3CCCNCC3)CC[C@]3(C)C(=CC[C@@H]4[C@@]5(C)CCC(=O)C(C)(C)[C@@H]5CC[C@]43C)[C@H]2C1 | 106% (inactive)
5 | CCN1C(=O)/C(=C/N2N=C(c3ccc(Cl)cc3)CC2c2ccc(OC)cc2)SC1=S (stereo not given) | 93.3% (inactive)
6 | CC/C(=N/NC(N)=O)c1ccccc1 | 103% (inactive)
7 | NC(=O)C(=Cc1ccc(Cl)cc1)C(N)=O | 3.1% (active)
8 | CC(C)OC(=O)NNC(=O)c1ccncc1 | 118% (inactive)
9 | Oc1c(CNCCNCc2cc(Cl)cc(Cc3ccccc3)c2O)cc(Cl)cc1Cc1ccccc1 | 24.2% (inactive)
10 | O=C1c2cccc3cccc(c23)C(=O)N1CC#Cc1ccc2c3c(cccc13)C(=O)N(CCN1CCNCC1)C2=O | 111% (inactive)
11 | CCCOS(=O)(=O)c1ccccc1 | 108% (inactive)
12 | COC1=CC(c2ccc[nH]2)=N/C1=C\c1[nH]c(C)c(C)c1CCC(=O)OCc1ccccc1 | 15.6% (inactive)
13 | CCC1(c2ccccc2)Oc2ccccc2-n2c(C#N)c3ccccc3c2C1=O (stereo not given) | 104% (inactive)
14 | COc1ccc(OC)c(/C=C/c2nnc(Nc3ccccc3)o2)c1 | 103% (inactive)
15 | CCN1C(=S)N(CC)C2C1NN=C1SC(c3ccccc3)=CC(=O)N12 (stereo not given) | 92.6% (inactive)
16 | CN1CCN(c2ccc(OC(F)(F)F)c(Nc3ncc4c(n3)-c3c(c(C(N)=O)nn3CCO)CC4)c2)CC1 | 9.13% (active)
17 | Cc1[nH]n(-c2cccc(Cl)c2)c(=O)c1/C=C1\C=c2ccccc2=CC1=O | 34.5% (inactive)
18 | CCc1ccc(/C=C/c2ccc(O)c3ncccc23)[n+](C)c1 | 19.6% (inactive)

Row | SMILES | growth
19 | O=C1/C(=C/c2ccccc2[N+](=O)[O-])Cc2ccccc21 | -46.2% (active) and -17.9% (active)
20 | COc1ccc(F)cc1/C=C/C(=O)/C=C(/C=C/c1cc(F)ccc1OC)OB(F)F | 31.5% (inactive)
21 | COc1ccc(-c2cc(-c3cc(OC)ccc3OC)[nH]c(=O)c2C#N)cc1 | 37.9% (inactive)
22 | COC(=O)[C@H]1[C@H]2C[C@@H]3c4[nH]c5cc(OC)ccc5c4CCN3C[C@H]2C[C@@H](OC(=O)/C=C/c2cc(OC)c(OC)c(OC)c2)[C@@H]1OC | 9.21% (active)
23 | CCN(CC)C(=O)/C=C(/C)c1ccccc1 | 87.6% (inactive)
24 | CCO/C=N/C1=C(C#N)C(c2ccc(OC)cc2)c2c(c3ccccc3n(C)c2=O)O1 (stereo not given) | 105% (inactive)
25 | ClC1=NC(Cl)C(Cl)=N/C1=N\c1ncn[nH]1 (stereo not given) | -61.6% (active)
26 | CC1=CC(C)=Nc2ccc(Cl)cc2N1 | 109% (inactive)
27 | CC(C)n1nc(-c2ccc3oc(N)nc3c2)c2c(N)ncnc21 | -34.1% (active)
28 | C/C(=N\O)[C@H]1C[C@]23CC[C@]4(C)[C@H](CC[C@@H]5[C@@]6(C)CC/C(=N/O)C(C)(C)[C@@H]6CC[C@]54C)[C@H]2[C@H](C)C1(C)OC3 | 103% (inactive)
29 | COc1ccc(NC(=O)[C@H](C)NC(=O)OC(C)(C)C)cc1C(=O)Nc1cccc(-c2cc(=O)c3c(OC)c(OC)c(OC)cc3o2)c1 | 4.39% (active)
30 | O=C(/C=C/c1ccccc1)n1c(-c2ccccc2)nc2ccccc21 | 98.2% (inactive)
31 | CC1COc2c(N3CCN(C)CC3)c(F)cc3c(=O)c(C(=O)N/N=C/c4cc[nH]c4)cn1c23 (stereo not given) | -9.35% (active)
32 | CC[n+]1ccc2c(c1)C(=O)c1nccc3c1c-2nc1ccccc13 | -52.3% (active)
33 | O=C1[C@@H]2Cc3c([nH]c4ccccc34)[C@H](c3ccc(Br)cc3)N2C(=O)CN1C1CCN(Cc2c(Cl)cccc2Cl)CC1 | 95.9% (inactive)
34 | CC(C)(C)[Si](C)(C)OCC1OC(n2cnc3c(N)ncnc32)CC1OS(C)(=O)=O (stereo not given) | 99.7% (inactive)
35 | O=C1/C=C/[C@@H](O)[C@@H]2C[C@@H](O)C[C@H]2/C=C/CCC[C@H](CCc2ccc(NC(=S)Nc3ccc4c(c3)C(=O)OC43c4ccc(O)cc4Oc4cc(O)ccc43)cc2)O1 | -17.5% (active)
